# According to PubChem BioAssay AID2778 (National Center for Advancing Translational Sciences (NCATS), 2010):
# Results filed as inconclusive are left out. A call without a number means that no potency is given here. The source made the active and inactive calls. The call rests on the fitted dose curve; in most records, active means well fitted inhibition curve with a large enough effect; inconclusive means small, poorly fitted or top-dose-only effect, or effect the other way; inactive means flat fitted curve, though single readings scatter.
# Target: Menin (Homo sapiens) (UniProt O00255)
# Assay: Confirmation of Inhibitors Targeting the Menin-MLL Interaction in MLL Related Leukemias: Confirmation in an HTRF (commercial TR-FRET) Assay using His-tagged menin and biotin-labeled MLL peptide
# Conditions: His-menin / biotin-MLL peptide binding; series mostly up to 126 µM
# How it was run: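 Compounds were incubated 1 hr at ambient with a preformed His6-menin (200 nM)/biotinylated MLL-w.t. peptide (80 nM) complex in Tris pH 7.5 buffer; anti-His Eu-cryptate (3.5 nM) and SA-XL665 (10 nM) added, TR-FRET read after 1h.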
# Potency means the concentration at half of the fitted maximal effect.
# Menin (Homo sapiens), sequence (O00255 whole entry, looked up): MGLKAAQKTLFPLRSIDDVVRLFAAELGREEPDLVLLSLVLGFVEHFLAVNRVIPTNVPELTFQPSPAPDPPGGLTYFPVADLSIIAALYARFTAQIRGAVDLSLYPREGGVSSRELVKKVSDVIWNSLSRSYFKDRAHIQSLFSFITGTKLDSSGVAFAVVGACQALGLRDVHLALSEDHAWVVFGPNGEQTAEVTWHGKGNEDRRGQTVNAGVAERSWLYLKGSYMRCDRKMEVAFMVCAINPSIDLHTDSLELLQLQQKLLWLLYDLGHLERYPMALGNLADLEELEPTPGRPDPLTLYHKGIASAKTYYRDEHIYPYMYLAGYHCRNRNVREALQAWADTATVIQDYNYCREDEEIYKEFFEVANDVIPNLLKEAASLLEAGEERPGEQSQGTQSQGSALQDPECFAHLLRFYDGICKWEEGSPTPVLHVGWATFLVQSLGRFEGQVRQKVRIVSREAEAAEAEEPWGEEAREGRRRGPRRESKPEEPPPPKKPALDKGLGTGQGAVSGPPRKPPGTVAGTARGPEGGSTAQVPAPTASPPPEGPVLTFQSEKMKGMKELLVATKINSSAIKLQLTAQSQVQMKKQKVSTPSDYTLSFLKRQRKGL
row,Structure (SMILES),Potency
1,CCc1cc2c(N3CCN(C(=O)c4ccco4)CC3)ncnc2s1,100 µM (active)
2,CCC(=O)NC(=S)Nc1ccc(-c2nc3ccc(C)cc3s2)cc1,inactive
3,O=C(Nc1ccc2c(c1)OCO2)c1ccccc1,inactive
4,Cc1nc(C)c(-c2ccc(SCc3ccccc3F)nn2)s1,inactive
5,COc1ccc(N(C(=O)c2ccncc2)S(=O)(=O)c2ccc(Cl)cc2)cc1,inactive
6,Cc1cc(C)c2c(=O)cc(C(=O)NCc3ccccc3)oc2c1,inactive
7,CN1[C@H](CC(=O)c2ccccc2)CCC[C@H]1C[C@@H](O)c1ccccc1,inactive
8,COc1cccc(NC(=O)N2CCCc3ccccc32)c1,inactive
9,Clc1ccc(-c2nnc(-c3ccccc3)nc2-c2c[nH]c3ccccc23)cc1,inactive
10,O=[N+]([O-])c1ccc(S(=O)(=O)c2ccccc2)nc1,inactive
11,C=CCN(CC=C)S(=O)(=O)c1ccc(NC(=S)NC(=O)/C=C/c2cccc3ccccc23)cc1,inactive
12,COc1ccc(Cn2nnnc2C(c2ccccc2)N2CCN(C3CCCC3)CC2)cc1 (stereo not given),inactive
13,COc1ccc(OC)c(C2C3=C(N=c4s/c(=C\c5cccc(O)c5)c(=O)n42)c2ccccc2CC3)c1 (stereo not given),inactive
14,COc1cc(SC)ccc1C(=O)Nc1cccc(C2OCCCO2)c1,inactive
15,CC(c1cc2ccccc2s1)N(O)C(N)=O (stereo not given),inactive
16,Cc1cc2c(c(=O)n1Cc1ccccc1)C1O[C@](c3ccsc3)(Cc3cc(C#N)ccc31)O2,inactive
17,c1ccc(-c2ccc(-c3csnn3)cc2)cc1,inactive
18,O=C(C1CCCN(Cc2cccc(Cl)c2)C1)N1CCCCC1 (stereo not given),inactive

row,Structure (SMILES),Potency
1,CCCOc1ccc(C(=O)NNC(=S)NC(=O)c2cc(-c3ccc(Cl)cc3)nc3ccccc23)cc1,inactive
2,Cc1cnc(NC(=O)C2C(=O)c3ccccc3S(=O)(=O)N2C)s1 (stereo not given),inactive
3,O=C(CC(Sc1ccc(Br)cc1)C(=O)O)c1ccc(F)cc1 (stereo not given),inactive
4,C/C(=N\Nc1ccc(Cl)c(C(=O)O)c1)c1ccc[nH]1,inactive
5,CCOc1ccc2c(c1)C(NC(C)=O)C(=O)N2CCN1CCOCC1 (stereo not given),inactive
6,CC(=O)Nc1ccc(-c2cc(-c3ccc(NC(C)=O)cc3)nc(-c3ccc(NC(C)=O)cc3)n2)cc1,79.4 µM (active)
7,O=c1c2ccccc2nc(N/N=C/c2c(O)ccc3ccccc23)n1O,inactive
8,COC(=O)C1[C@H]2SC(C)(C)C(C(=O)OC)N2C(=O)N1Cc1nc2ccccc2s1 (stereo not given in full),inactive
9,CC1(C)CN=C(N2CCN(c3ncnc4sc5c(c34)CCCC5)CC2)S1,28.2 µM (active)
10,CCn1ncc(C(=O)Nc2cc(C)on2)c1C,inactive
11,O=C(COC(=O)c1ccc(NS(=O)(=O)c2cccs2)cc1)Nc1nc2c(F)c(F)c(F)cc2s1,39.8 µM (active)
12,COc1ccc(-c2csc(NC(=S)NC(=O)/C=C/c3ccc(C(C)C)cc3)n2)cc1OC,inactive
13,Cc1ccc(C)n1-c1ccc(N(C)C)cc1,inactive
14,NC(=O)c1cc2ccccc2o/c1=N/NC(=O)c1cccc(F)c1,inactive
15,O=C(NC(=S)Nc1ccccc1)c1cc(-c2ccccc2)nc2ccccc12,inactive
16,CCOC(=O)Cn1c2ccccc2n2nc(CCC(=O)O)c(=O)nc12,inactive
17,O=C(NNCS(=O)(=O)O)c1ccncc1,inactive
